# Reference: PubChem BioAssay (Tox21)
# Activity calls are given as the source filed them. Entries that show only a call come without a potency. Calls follow the shape of the full dose curve.
# Biological target: Acetylcholinesterase (Homo sapiens) (UniProt P22303)
# Assay: Acetylcholinesterase (AChE) small molecule antagonists: enzyme-based qHTS assay with human liver microsomes (AID 1347399); also: nearly all actives have a fitted effect of over 60% in size
# Conditions: Potency: qHTS inhibition; outcome: qHTS inhibition; series mostly up to 115 µM
# Outline: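 Recombinant human AChE (50 mU/mL in the enzyme mix) and human liver microsomes (0.25 mg/mL final) were preincubated with compound and NADPH (0.25 mg/mL final) for 30 min at 37 C. Acetylthiocholine/DTNB was then added; thiocholine was read colorimetrically after 10 min at room temperature.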
# Acetylcholinesterase (Homo sapiens), sequence (P22303 whole entry, looked up): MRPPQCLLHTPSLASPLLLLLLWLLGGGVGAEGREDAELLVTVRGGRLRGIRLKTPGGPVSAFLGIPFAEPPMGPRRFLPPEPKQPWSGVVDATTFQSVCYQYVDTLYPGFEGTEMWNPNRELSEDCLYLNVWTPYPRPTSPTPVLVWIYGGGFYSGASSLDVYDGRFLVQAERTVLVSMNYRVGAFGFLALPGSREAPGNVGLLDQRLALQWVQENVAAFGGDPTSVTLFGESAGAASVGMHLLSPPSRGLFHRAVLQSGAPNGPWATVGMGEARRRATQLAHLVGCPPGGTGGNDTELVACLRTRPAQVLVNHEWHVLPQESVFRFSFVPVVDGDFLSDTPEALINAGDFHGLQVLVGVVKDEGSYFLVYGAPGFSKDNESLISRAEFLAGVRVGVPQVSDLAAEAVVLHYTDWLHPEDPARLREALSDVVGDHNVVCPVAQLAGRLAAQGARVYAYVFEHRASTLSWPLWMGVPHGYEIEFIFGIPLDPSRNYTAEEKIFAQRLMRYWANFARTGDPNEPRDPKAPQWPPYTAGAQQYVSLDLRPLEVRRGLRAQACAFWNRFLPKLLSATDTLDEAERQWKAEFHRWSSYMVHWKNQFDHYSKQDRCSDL
SMILES,Potency,"activity change, negative = inhibition"
NCCN1CCNC1=O,inactive,
COc1ccccc1Oc1c(NS(=O)(=O)c2ccc(C(C)(C)C)cc2)nc(-c2ncccn2)nc1OCCO,inactive,
CCCCCCCCCCCCCCCBr,inactive,
CCOC(N)=O,inactive,
NC(=O)CCCCC1CCSS1 (stereo not given),inactive,
Oc1c(Cl)cc(Cl)c2cccnc12,inactive,
CCn1cc(C(=O)O)c(=O)c2cnc(N3CCCC3)nc21,,-1.77% [at 10.5 µM] (inactive)
O=C1c2ccccc2C(=O)C1c1ccc(Br)cc1,inactive,
CCCCC(CC)CN1CN(CC(CC)CCCC)CC(C)(N)C1 (stereo not given),inactive,
SCCc1cnccn1,inactive,
Cc1cc(C2(c3cc(C)c(O)cc3C)OS(=O)(=O)c3ccccc32)c(C)cc1O,inactive,
C[C@@H]1C[C@H]2[C@@H]3CCC4=CC(=O)C=C[C@]4(C)[C@@]3(F)[C@@H](O)C[C@]2(C)[C@@]1(O)C(=O)COC(=O)c1ccncc1,inactive,
CC(=O)CC/C=C(\C)CCC=C(C)C,inactive,
CO[Si](CCCn1c(=O)n(CCC[Si](OC)(OC)OC)c(=O)n(CCC[Si](OC)(OC)OC)c1=O)(OC)OC,inactive,
COCCCOc1cc(C[C@@H](C[C@H](N)[C@@H](O)C[C@H](C(=O)NCC(C)(C)C(N)=O)C(C)C)C(C)C)ccc1OC,inactive,
NCCOCCOCCN,inactive,
CC(C)CC(C)O (stereo not given),inactive,
CC(C)C(=O)OC(=O)C(C)C,inactive,
O=C(Nc1cccc(Cl)c1)OCC#CCCl,inactive,
CC/C(C)=N\O[Si](C)(O/N=C(\C)CC)O/N=C(\C)CC,inactive,

SMILES,Potency,"activity change, negative = inhibition"
O=C(Oc1ccccc1)c1ccc2ccccc2c1O,inactive,
C=C/C(C)=C/C/C=C(\C)CCC=C(C)C,inactive,
c1ccc2c(c1)c1cccc3ccc4cccc2c4c31,inactive,
O=C(OCC(O)CO)c1ccccc1Nc1ccnc2c(C(F)(F)F)cccc12 (stereo not given),inactive,
CCN1CCCC1CN (stereo not given),inactive,
O=C(NO)c1ccccc1,inactive,
Cc1cc2c(OCC(CNC(C)(C)C)OC(=O)c3ccccc3)cccc2[nH]1 (stereo not given),inactive,
O=C(O)Cc1ccccc1Nc1c(Cl)cccc1Cl,inactive,
O=C(O)c1c(Cl)ccc(Cl)c1Cl,inactive,
O=C(O)c1ccco1,inactive,
CC(C)=CC(=O)C=C(C)C,inactive,
O=C(O)CCNC(=O)c1ccccc1,inactive,
Cc1c(C(=O)O)c(O)cc2c1C(=O)c1c(O)c([C@@H]3O[C@H](CO)[C@@H](O)[C@H](O)[C@H]3O)c(O)c(O)c1C2=O,inactive,
N=C(N)N,inactive,
Cc1c(C(=O)c2c[nH]n(C)c2=O)ccc(S(C)(=O)=O)c1C1=NOCC1,inactive,
CCCCCCCCC,inactive,
CC1=CC2C3CC(C=C3C)C2C1 (stereo not given),inactive,
O=C(O)Cc1ccc(-c2ccccc2)cc1,inactive,
O=C(CCCCCCCCC#CI)Oc1ccccc1,inactive,
CC/C=C\C/C=C\C/C=C\CCCCCCCC(=O)OCC,inactive,
